Source: PubChem BioAssay (EPA / NIEHS)
Values joined by “and” are separate entries in the source; they are usually repeats but may differ in a detail not shown here. Equal values may be shown once. A structure can be active in one record and inactive in another. Active and inactive are the calls of the source. The calls were made as follows: active = hit-call score of the fitted dose curve at least 0.9, where 1 is the maximum; inactive = score below 0.9.

Legend:
Details in all cases: mRNA level, 48 h; actives raise or lower the signal
[1] = read-out: JUN Transcription Factor, JUN (gene 3725); experiment: LTEA_HepaRG_JUN: Life Technologies and Expression Analysis (LTEA) Assay for JUN Transcription Factor using HepaRG (AID 2283513)
How it was run: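 Human HepaRG liver cells receive test chemicals in 0.5% DMSO for 48 h across an eight-point range topping at 100 uM. Expression changes in JUN are scored in both directions against the DMSO vehicle.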

[2] = read-out: Lipase C (LIPC), LIPC (gene 3990); experiment: LTEA_HepaRG_LIPC: Life Technologies and Expression Analysis (LTEA) Assay for Lipase C (LIPC) using HepaRG (AID 2283514)
How it was run: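 Read-out is LIPC transcript level by TaqMan qRT-PCR, normalized to three housekeeping genes, after 48 h chemical treatment of human HepaRG liver cells. Curves span eight concentrations topping at 100 uM; activity in either direction scored relative to 0.5% DMSO.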

[3] = read-out: Lipoprotein lipase (LPL), LPL (gene 4023); experiment: LTEA_HepaRG_LPL: Life Technologies and Expression Analysis (LTEA) Assay for Lipoprotein lipase (LPL) using HepaRG (AID 2283515)
How it was run: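 Read-out is LPL transcript level by qRT-PCR, normalized to three housekeeping genes and fitted bidirectionally against the DMSO control. Human HepaRG cells received chemicals for 48 h at up to 100 uM.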

[4] = read-out: MicroRNA 122 (MIR122), gene 406906; experiment: LTEA_HepaRG_MIR122: Life Technologies and Expression Analysis (LTEA) Assay for MicroRNA 122 (MIR122) using HepaRG (AID 2283516); also: the transcript read is the microRNA miR-122
How it was run: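 HepaRG, 48 h exposure, 8-pt half-log from 100 uM, 0.5% DMSO; TaqMan qRT-PCR; bidirectional fit vs DMSO.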

[5] = read-out: matrix metalloproteinase-10 (MMP10), MMP10 (gene 4319); experiment: LTEA_HepaRG_MMP10: Life Technologies and Expression Analysis (LTEA) Assay for matrix metalloproteinase-10 (MMP10) using HepaRG (AID 2283517)
How it was run: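 Gain or loss of MMP10 mRNA is fitted relative to the 0.5% DMSO vehicle. The human hepatic line HepaRG receives a 48-hour serum-free exposure, in duplicate, with a maximum concentration of 100 uM.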

[6] = read-out: MYC, MYC (gene 4609); experiment: LTEA_HepaRG_MYC: Life Technologies and Expression Analysis (LTEA) Assay for MYC using HepaRG (AID 2283518)
How it was run: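 Differentiated HepaRG cells exposed 48 h in serum-free induction medium to 8 concentrations (top 100 uM, half-log steps; 0.5% DMSO), duplicate. MYC mRNA measured by Fluidigm qRT-PCR, normalized to ACTB, GAPDH, POLR2A; bidirectional fit versus DMSO.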

[7] = read-out: matrix metalloproteinase-3 (MMP3), MMP3 (gene 4314); experiment: LTEA_HepaRG_MMP3: Life Technologies and Expression Analysis (LTEA) Assay for matrix metalloproteinase-3 (MMP3) using HepaRG (AID 2283519)
How it was run: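 HepaRG, human; 48 h dosing, 8 conc. (max 100 uM, half-log), duplicate, 0.5% DMSO. Readout: MMP3 transcript by Fluidigm TaqMan qRT-PCR, ACTB/GAPDH/POLR2A-normalised. Gain or loss fitted vs DMSO.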

[8] = read-out: Paternally Expressed 10 (PEG10), PEG10 (gene 23089); experiment: LTEA_HepaRG_PEG10: Life Technologies and Expression Analysis (LTEA) Assay for Paternally Expressed 10 (PEG10) using HepaRG (AID 2283520);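 as to AC50: PEG10 transcript by qRT-PCR normalised to ACTB GAPDH and POLR2A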
How it was run: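 Chemicals tested on HepaRG cells for 48 h, highest concentration 100 uM. PEG10 expression assessed by qRT-PCR relative to DMSO control.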

[9] = read-out: Nuclear factor NF-kappa-B p105 subunit (Homo sapiens) (UniProt P19838); experiment: LTEA_HepaRG_NFKB1: Life Technologies and Expression Analysis (LTEA) Assay for Nuclear Factor Kappa B Subunit 1 (NFKB1) using HepaRG (AID 2283521)
How it was run: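 NFKB1 transcript was measured by TaqMan qRT-PCR on Fluidigm arrays, normalised to three housekeeping genes and fitted in both directions against 0.5% DMSO. HepaRG cells were dosed in duplicate for 48 h in serum-free induction medium, eight half-log steps from 100 uM.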

[10] = read-out: Phosphatase and tensin (PTEN), PTEN (gene 5728); experiment: LTEA_HepaRG_PTEN: Life Technologies and Expression Analysis (LTEA) Assay for Phosphatase and tensin (PTEN) using HepaRG (AID 2283523)
How it was run: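 Read-out is PTEN transcript level by multiplexed TaqMan qRT-PCR after 48 h chemical treatment of human HepaRG cultures in serum-free induction medium. Concentrations spanned 100 uM downward in half-log steps, 0.5% DMSO throughout; activity fitted in both directions against vehicle.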

[11] = read-out: solute carrier (SLC22A1), SLC22A1 (gene 6580); experiment: LTEA_HepaRG_SLC22A1: Life Technologies and Expression Analysis (LTEA) Assay for solute carrier (SLC22A1) using HepaRG (AID 2283524)
How it was run: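 HepaRG (human liver line), 48 h dosing in serum-free induction medium; 8 conc., half-log down from 100 uM, 0.5% DMSO vehicle, duplicates. Endpoint: SLC22A1 mRNA, qRT-PCR, housekeeping-normalized; gain/loss fit vs DMSO.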

[12] = read-out: Pyruvate Dehydrogenase Kinase 4 (PDK4), PDK4 (gene 5166); experiment: LTEA_HepaRG_PDK4: Life Technologies and Expression Analysis (LTEA) Assay for Pyruvate Dehydrogenase Kinase 4 (PDK4) using HepaRG (AID 2283525)
How it was run: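 In this multiplexed human HepaRG expression assay, cells are treated 48 h with test chemicals across an eight-point range starting at 100 uM. PDK4 mRNA changes, normalized to ACTB/GAPDH/POLR2A, are fitted in both directions relative to vehicle.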

[13] = read-out: NAD(P)H dehydrogenase [quinone] 1 (NQO1), NQO1 (gene 1728); experiment: LTEA_HepaRG_NQO1: Life Technologies and Expression Analysis (LTEA) Assay for NAD(P)H dehydrogenase [quinone] 1 (NQO1) using HepaRG (AID 2283526)
How it was run: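 Human HepaRG hepatic cells received chemicals for 48 h in serum-free induction medium with 0.5% DMSO, up to 100 uM. Expression was assessed by TaqMan qRT-PCR against housekeeping controls and fitted bidirectionally against DMSO.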

[14] = read-out: Nuclear factor erythroid 2-related factor 2 (Homo sapiens) (UniProt Q16236); experiment: LTEA_HepaRG_NFE2L2: Life Technologies and Expression Analysis (LTEA) Assay for Nuclear factor erythroid 2-related factor 2 (NFE2L2) Transcription Factor using HepaRG (AID 2283527)
How it was run: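 Transcript level of NFE2L2 is the read-out, measured by microfluidic TaqMan qRT-PCR and normalized to three housekeeping genes. Human HepaRG cultures received test chemical for 48 h at up to 100 uM in half-log steps. Gain or loss of signal is fitted relative to 0.5% DMSO.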

[15] = read-out: succinate dehydrogenase complex iron sulfur subunit B (SDHB), SDHB (gene 6390); experiment: LTEA_HepaRG_SDHB: Life Technologies and Expression Analysis (LTEA) Assay for succinate dehydrogenase complex iron sulfur subunit B (SDHB) using HepaRG (AID 2283528)
How it was run: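 SDHB transcript level read by TaqMan qRT-PCR, housekeeping-normalised (ACTB, GAPDH, POLR2A), after 48 h chemical treatment of plated HepaRG cells; eight concentrations top 100 uM, half-log steps, 0.5% DMSO, duplicates; fitted both directions against DMSO.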

[16] = read-out: Signal transducer and activator of transcription 3 (Homo sapiens) (UniProt P40763); experiment: LTEA_HepaRG_STAT3: Life Technologies and Expression Analysis (LTEA) Assay for Signal transducer and activator of transcription (STAT3) using HepaRG (AID 2283529)
How it was run: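 Read-out is STAT3 mRNA level by qRT-PCR, normalized to three housekeeping genes, in human HepaRG liver cells treated for 48 h. Concentrations ran from 100 uM downward in half-log steps; curves were fitted for gain or loss relative to 0.5% DMSO.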

[17] = read-out: sulfotransferase 2A1 (SULT2A1), SULT2A1 (gene 6822); experiment: LTEA_HepaRG_SULT2A1: Life Technologies and Expression Analysis (LTEA) Assay for sulfotransferase 2A1 (SULT2A1) using HepaRG (AID 2283531)
How it was run: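 HepaRG human liver cells, 48 h exposure in serum-free induction medium to 8 half-log concentrations topping at 100 µM (0.5% DMSO), duplicate wells. SULT2A1 mRNA measured by TaqMan qRT-PCR, normalized to ACTB/GAPDH/POLR2A; bidirectional fit against DMSO.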

[18] = read-out: Transforming Growth Factor (TGFA), TGFA (gene 7039); experiment: LTEA_HepaRG_TGFA: Life Technologies and Expression Analysis (LTEA) Assay for Transforming Growth Factor (TGFA) using HepaRG (AID 2283532)
How it was run: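 HepaRG (human liver line), 48 h exposure, 8 conc. half-log down from 100 uM, 0.5% DMSO vehicle, duplicates; serum-free induction medium. TGFA mRNA by TaqMan qRT-PCR, ACTB/GAPDH/POLR2A normalization; gain/loss fit vs DMSO.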

[19] = read-out: solute carrier (SLCO1B1), SLCO1B1 (gene 10599); experiment: LTEA_HepaRG_SLCO1B1: Life Technologies and Expression Analysis (LTEA) Assay for solute carrier (SLCO1B1) using HepaRG (AID 2283530)
How it was run: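 Differentiated human HepaRG cells were exposed for 48 h in serum-free induction medium to eight half-log concentrations, top 100 uM, in 0.5% DMSO. SLCO1B1 mRNA was measured by qRT-PCR, normalized to ACTB, GAPDH and POLR2A, and fitted bidirectionally against DMSO.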

[20] = read-out: Protein phosphatase 2A (PPP2R4), PTPA (gene 5524); experiment: LTEA_HepaRG_PPP2R4: Life Technologies and Expression Analysis (LTEA) Assay for Protein phosphatase 2A (PPP2R4) using HepaRG (AID 2283522)
How it was run: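 Gene-expression endpoint in HepaRG hepatic cells: 48 h treatment across eight half-log concentrations up to 100 uM in 0.5% DMSO. PPP2R4 mRNA by qRT-PCR, normalized to three endogenous control genes.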

Measured: AC50

Sequence of Signal transducer and activator of transcription 3 (Homo sapiens) (P40763 whole entry, looked up): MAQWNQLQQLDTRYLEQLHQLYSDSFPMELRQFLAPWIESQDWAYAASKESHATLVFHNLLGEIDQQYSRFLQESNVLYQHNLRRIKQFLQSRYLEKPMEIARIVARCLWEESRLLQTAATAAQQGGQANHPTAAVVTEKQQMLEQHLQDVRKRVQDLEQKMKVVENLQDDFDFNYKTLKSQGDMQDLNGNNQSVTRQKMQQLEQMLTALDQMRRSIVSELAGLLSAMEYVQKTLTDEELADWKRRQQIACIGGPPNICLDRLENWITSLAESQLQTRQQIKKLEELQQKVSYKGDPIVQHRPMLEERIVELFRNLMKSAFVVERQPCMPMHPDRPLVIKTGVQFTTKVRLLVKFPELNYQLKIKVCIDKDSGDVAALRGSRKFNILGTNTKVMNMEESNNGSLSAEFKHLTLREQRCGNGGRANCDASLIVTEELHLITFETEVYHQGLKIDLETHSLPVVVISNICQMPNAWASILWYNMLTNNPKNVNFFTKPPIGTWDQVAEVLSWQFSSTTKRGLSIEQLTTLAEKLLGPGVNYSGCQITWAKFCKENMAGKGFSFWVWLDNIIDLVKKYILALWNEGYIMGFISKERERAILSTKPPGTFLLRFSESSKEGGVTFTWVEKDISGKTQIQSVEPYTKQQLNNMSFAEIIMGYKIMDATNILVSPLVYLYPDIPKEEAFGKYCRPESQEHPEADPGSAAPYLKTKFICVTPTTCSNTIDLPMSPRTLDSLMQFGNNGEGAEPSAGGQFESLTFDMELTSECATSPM
Sequence of Nuclear factor erythroid 2-related factor 2 (Homo sapiens) (Q16236 whole entry, looked up): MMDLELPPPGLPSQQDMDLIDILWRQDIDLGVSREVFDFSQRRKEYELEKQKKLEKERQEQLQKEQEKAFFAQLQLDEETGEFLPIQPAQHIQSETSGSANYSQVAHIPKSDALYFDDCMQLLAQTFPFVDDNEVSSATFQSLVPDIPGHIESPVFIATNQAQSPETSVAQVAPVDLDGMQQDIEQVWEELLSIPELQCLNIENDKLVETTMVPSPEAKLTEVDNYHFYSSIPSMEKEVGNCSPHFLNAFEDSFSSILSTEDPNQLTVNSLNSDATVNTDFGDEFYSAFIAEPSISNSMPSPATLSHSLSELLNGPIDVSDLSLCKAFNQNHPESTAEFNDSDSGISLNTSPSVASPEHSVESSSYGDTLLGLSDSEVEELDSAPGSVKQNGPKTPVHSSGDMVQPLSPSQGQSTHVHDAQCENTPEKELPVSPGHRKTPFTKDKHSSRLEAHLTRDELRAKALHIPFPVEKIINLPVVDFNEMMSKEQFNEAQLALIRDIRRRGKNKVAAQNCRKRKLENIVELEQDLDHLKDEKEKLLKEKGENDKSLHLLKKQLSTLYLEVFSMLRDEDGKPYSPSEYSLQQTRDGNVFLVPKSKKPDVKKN
Sequence of Nuclear factor NF-kappa-B p105 subunit (Homo sapiens) (P19838 whole entry, looked up): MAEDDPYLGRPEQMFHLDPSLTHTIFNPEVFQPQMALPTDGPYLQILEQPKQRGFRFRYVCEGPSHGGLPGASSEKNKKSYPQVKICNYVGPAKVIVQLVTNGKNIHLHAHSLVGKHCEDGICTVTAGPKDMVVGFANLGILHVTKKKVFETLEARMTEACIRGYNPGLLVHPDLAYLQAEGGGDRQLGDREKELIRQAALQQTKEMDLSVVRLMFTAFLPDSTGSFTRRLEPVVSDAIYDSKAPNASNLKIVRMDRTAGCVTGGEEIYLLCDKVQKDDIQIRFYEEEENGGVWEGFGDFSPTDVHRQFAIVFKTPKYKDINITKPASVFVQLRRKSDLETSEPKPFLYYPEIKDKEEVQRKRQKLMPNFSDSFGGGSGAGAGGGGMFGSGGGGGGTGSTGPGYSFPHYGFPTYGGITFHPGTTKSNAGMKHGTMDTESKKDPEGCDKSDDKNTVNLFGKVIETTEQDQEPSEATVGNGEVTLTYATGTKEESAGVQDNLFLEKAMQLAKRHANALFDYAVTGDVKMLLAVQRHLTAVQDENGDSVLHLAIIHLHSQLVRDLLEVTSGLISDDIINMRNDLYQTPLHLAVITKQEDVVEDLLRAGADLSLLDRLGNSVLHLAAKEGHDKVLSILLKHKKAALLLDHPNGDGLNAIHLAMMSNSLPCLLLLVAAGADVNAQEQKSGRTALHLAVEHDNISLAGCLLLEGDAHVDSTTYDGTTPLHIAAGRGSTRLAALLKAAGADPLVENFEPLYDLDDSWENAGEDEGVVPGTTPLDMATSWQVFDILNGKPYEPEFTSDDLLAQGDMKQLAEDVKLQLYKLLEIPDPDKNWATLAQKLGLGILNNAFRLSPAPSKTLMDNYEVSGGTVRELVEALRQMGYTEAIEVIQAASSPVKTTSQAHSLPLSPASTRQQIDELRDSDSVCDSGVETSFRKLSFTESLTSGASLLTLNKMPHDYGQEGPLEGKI

O=C(Nc1ccccc1)Nc1cnns1
active: [2] 76.9 µM | [3] 81.5 µM | [4] 69.2 µM | [6] 87.7 µM | [7] 91.2 µM | [8] 61.5 µM | [11] 70 µM | [12] 62.4 µM | [17] 50 µM
inactive: [1] | [5] | [9] | [10] | [13] | [14] | [15] | [16] | [18]

CC(C)OC(=O)Nc1cccc(Cl)c1
not listed: [19] | [20]
inactive: all other assays above

CN1CSC(=S)N(C)C1
not listed: [19] | [20]
inactive: all other assays above

CC1(C)C(C=C(Cl)Cl)C1C(=O)OC(C#N)c1ccc(F)c(Oc2ccccc2)c1 (configuration not stated)
active: [12] 50 µM | [14] 50 µM | [17] 50 µM
not listed: [19] | [20]
inactive: all other assays above

O=S(=O)(O)C(F)(F)C(F)(F)C(F)(F)C(F)(F)C(F)(F)C(F)(F)C(F)(F)C(F)(F)F
active: [2] 76 µM and 50 µM and 48 µM | [3] 61.1 µM | [4] 82.5 µM and 84.5 µM and 48 µM | [5] 87.5 µM and 83.7 µM | [6] 50 µM [middle of 4 runs] | [11] 90.2 µM and 89.8 µM and 83.1 µM | [12] 27 µM [middle of 4 runs] | [14] 58 µM | [15] 9.92 µM | [17] 7.51 µM and 83 µM and 85.1 µM | [18] 50 µM and 16.7 µM and 48 µM
inactive: [1] | [2] | [3] | [4] | [5] | [7] | [8] | [10] | [11] | [13] | [14] | [15] | [16] | [17]

O=S1OCC2C(CO1)C1(Cl)C(Cl)=C(Cl)C2(Cl)C1(Cl)Cl (configuration not stated)
active: [2] 62.7 µM | [3] 87.5 µM | [4] 89.1 µM | [6] 77.5 µM | [11] 63 µM | [19] 20.8 µM | [17] 91.7 µM
not listed: [20]
inactive: all other assays above

COP(=S)(OC)Oc1ccc(SC)c(C)c1
active: [7] 50 µM | [8] 9.92 µM
not listed: [19] | [20]
inactive: all other assays above

N#CN
not listed: [20]
inactive: all other assays above

CCOC1Oc2ccc(OS(C)(=O)=O)cc2C1(C)C (configuration not stated)
active: [2] 74 µM | [3] 76.4 µM | [4] 78.7 µM | [6] 77.7 µM | [8] 28.4 µM | [9] 9.92 µM | [11] 71.9 µM | [12] 85.7 µM | [15] 9.92 µM | [16] 21.4 µM | [17] 83.5 µM | [18] 90.8 µM
inactive: [1] | [5] | [7] | [20] | [10] | [13] | [14]

C#CCN1C(=O)COc2cc(F)c(N3C(=O)C4=C(CCCC4)C3=O)cc21
active: [2] 26.3 µM | [8] 37.8 µM
inactive: all other assays above
